Measured values published in the supplement of paper PMC8975748.
Structures can show the parent of a compound that is named as a salt. ± gives the standard deviation of the averaged measurements.

What was measured:
[1] = system: Saccharomyces cerevisiae BY4741 SeMeCo community; test: mean cell size (pixel area) (pixels); higher = larger cells; conditions: 10 µM; 24 h; SM minimal medium
How it was run: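 A four-plasmid fluorescent Saccharomyces cerevisiae BY4741 community was tested; each plasmid complements one auxotrophy and carries a fluorescent marker. An overnight preculture at OD600 = 1.0 was diluted to OD600 = 0.3, and 70 µl was added to 384-well plates acoustically predosed with drug (final 10 µM) in SM medium for 24 h. Cells were fixed with paraformaldehyde and imaged by automated confocal microscopy, with analysis in Harmony. Mean cell pixel area per well is averaged over 3 replicates. Same SeMeCo high-content imaging drug screen: Selleck FDA-approved drugs at 10 µM, 24 h in SM medium, 384-well plates, 3 replicates.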

[2] = system: Saccharomyces cerevisiae BY4741 SeMeCo community; test: z-score of prototroph abundance vs DMSO median; higher = larger share of this subpopulation than in DMSO controls; conditions: 10 µM; 24 h; SM minimal medium; subpopulation (auxotrophy): Prototroph
How it was run: (§1)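 A Saccharomyces cerevisiae BY4741 community carried four plasmids, each restoring one auxotrophy and encoding a distinct fluorescent protein. It was pre-grown overnight to OD600 1.0, diluted to 0.3, and 70 µl was added to 384-well plates acoustically predosed with library drugs (10 µM final), then grown 24 h in minimal SM medium. Cells were paraformaldehyde-fixed and imaged by automated confocal microscopy, with single-auxotroph fluorescent strains setting thresholds and autofluorescence correction. Each subpopulation's abundance was scored as a z-score against the vehicle-well median.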

[3] = system: Saccharomyces cerevisiae BY4741 SeMeCo community; test: z-score of subpopulation abundance vs DMSO median, subpopulation auxotrophic for M; higher = larger share of this subpopulation than in DMSO controls; conditions: 10 µM; 24 h; SM minimal medium; subpopulation (auxotrophy): M
How it was run: as §1

[4] = system: Saccharomyces cerevisiae BY4741 SeMeCo community; test: z-score of subpopulation abundance vs DMSO median, subpopulation auxotrophic for L; higher = larger share of this subpopulation than in DMSO controls; conditions: 10 µM; 24 h; SM minimal medium; subpopulation (auxotrophy): L
How it was run: as §1

[5] = system: Saccharomyces cerevisiae BY4741 SeMeCo community; test: z-score of subpopulation abundance vs DMSO median, subpopulation auxotrophic for H; higher = larger share of this subpopulation than in DMSO controls; conditions: 10 µM; 24 h; SM minimal medium; subpopulation (auxotrophy): H
How it was run: as §1

[6] = system: Saccharomyces cerevisiae BY4741 SeMeCo community; test: z-score of subpopulation abundance vs DMSO median, subpopulation auxotrophic for LU; higher = larger share of this subpopulation than in DMSO controls; conditions: 10 µM; 24 h; SM minimal medium; subpopulation (auxotrophy): LU
How it was run: as §1

[7] = system: Saccharomyces cerevisiae BY4741 SeMeCo community; test: z-score of subpopulation abundance vs DMSO median, subpopulation auxotrophic for LM; higher = larger share of this subpopulation than in DMSO controls; conditions: 10 µM; 24 h; SM minimal medium; subpopulation (auxotrophy): LM
How it was run: as §1

[8] = system: Saccharomyces cerevisiae BY4741 SeMeCo community; test: z-score of subpopulation abundance vs DMSO median, subpopulation auxotrophic for HM; higher = larger share of this subpopulation than in DMSO controls; conditions: 10 µM; 24 h; SM minimal medium; subpopulation (auxotrophy): HM
How it was run: as §1

[9] = system: Saccharomyces cerevisiae BY4741 SeMeCo community; test: z-score of subpopulation abundance vs DMSO median, subpopulation auxotrophic for HU; higher = larger share of this subpopulation than in DMSO controls; conditions: 10 µM; 24 h; SM minimal medium; subpopulation (auxotrophy): HU
How it was run: as §1

[10] = system: Saccharomyces cerevisiae BY4741 SeMeCo community; test: z-score of subpopulation abundance vs DMSO median, subpopulation auxotrophic for UM; higher = larger share of this subpopulation than in DMSO controls; conditions: 10 µM; 24 h; SM minimal medium; subpopulation (auxotrophy): UM
How it was run: as §1

[11] = system: Saccharomyces cerevisiae BY4741 SeMeCo community; test: z-score of subpopulation abundance vs DMSO median, subpopulation auxotrophic for HLU; higher = larger share of this subpopulation than in DMSO controls; conditions: 10 µM; 24 h; SM minimal medium; subpopulation (auxotrophy): HLU
How it was run: as §1

[12] = system: Saccharomyces cerevisiae BY4741 SeMeCo community; test: z-score of subpopulation abundance vs DMSO median, subpopulation auxotrophic for HLM; higher = larger share of this subpopulation than in DMSO controls; conditions: 10 µM; 24 h; SM minimal medium; subpopulation (auxotrophy): HLM
How it was run: as §1

[13] = system: Saccharomyces cerevisiae BY4741 SeMeCo community; test: z-score of subpopulation abundance vs DMSO median, subpopulation auxotrophic for HUM; higher = larger share of this subpopulation than in DMSO controls; conditions: 10 µM; 24 h; SM minimal medium; subpopulation (auxotrophy): HUM
How it was run: as §1

[14] = system: Saccharomyces cerevisiae BY4741 SeMeCo community; test: z-score of subpopulation abundance vs DMSO median, subpopulation auxotrophic for LUM; higher = larger share of this subpopulation than in DMSO controls; conditions: 10 µM; 24 h; SM minimal medium; subpopulation (auxotrophy): LUM
How it was run: as §1

[15] = system: Saccharomyces cerevisiae BY4741 SeMeCo community; test: z-score of subpopulation abundance vs DMSO median, subpopulation auxotrophic for HLUM; higher = larger share of this subpopulation than in DMSO controls; conditions: 10 µM; 24 h; SM minimal medium; subpopulation (auxotrophy): HLUM
How it was run: as §1

[16] = system: Saccharomyces cerevisiae BY4741 SeMeCo community; test: z-score of subpopulation abundance vs DMSO median, subpopulation auxotrophic for U; higher = larger share of this subpopulation than in DMSO controls; conditions: 10 µM; 24 h; SM minimal medium; subpopulation (auxotrophy): U
How it was run: as §1

[17] = system: Saccharomyces cerevisiae BY4741 SeMeCo community; test: z-score of subpopulation abundance vs DMSO median, subpopulation auxotrophic for HL; higher = larger share of this subpopulation than in DMSO controls; conditions: 10 µM; 24 h; SM minimal medium; subpopulation (auxotrophy): HL
How it was run: as §1

Structure (SMILES) | mean cell size [1] | z-score of prototroph abundance [2] | z-score of subpopulation abundance [3] | z-score of subpopulation abundance [4] | z-score of subpopulation abundance [5] | z-score of subpopulation abundance [6] | z-score of subpopulation abundance [7] | z-score of subpopulation abundance [8] | z-score of subpopulation abundance [9] | z-score of subpopulation abundance [10] | z-score of subpopulation abundance [11] | z-score of subpopulation abundance [12] | z-score of subpopulation abundance [13] | z-score of subpopulation abundance [14] | z-score of subpopulation abundance [15] | z-score of subpopulation abundance [16] | z-score of subpopulation abundance [17]
C[N+]1(C)[C@@H]2C[C@@H](OC(=O)C(O)(c3cccs3)c3cccs3)C[C@H]1[C@@H]1O[C@@H]12 [Tiotropium Bromide hydrate] | 12.5 ± 0.25 | 0.56 | 0.04 | -0.76 | -0.8 | -0.81 | -0.42 | -0.06 | -0.66 | 0.07 | -0.81 | -0.78 | -0.43 | -0.67 | -0.81 |  | 
Oc1ccc(Cl)c2cccnc12 [Cloxiquine] | 14.28 ± 0.12 | -17.6 | 5.82 | -1.33 | 13.1 | 6.41 | 8.36 | 26.6 | 11.8 | 6.45 | 17.6 | 64 | 14.5 |  | 43.7 | -1.71 | 
O=c1c(-c2ccc(O)cc2)coc2c([C@@H]3O[C@H](CO)[C@@H](O)[C@H](O)[C@H]3O)c(O)ccc12 [Puerarin] | 12.55 ± 0.11 | -0.2 | 0.72 | -0.61 | 0.2 | -0.47 | -0.04 | 1.09 | 0.41 | 0.39 | 0.12 | 1.18 | -0.25 |  | -0.33 |  | 0.23
Cc1ccccc1OCC(O)CO (stereo not given) [Mephenesin] | 12.23 ± 0.086 | 0.89 | 0 | 0.09 |  | -0.42 | 0.02 | -0.48 | -0.86 |  | -0.38 | -0.4 | -0.77 | -0.39 | -0.28 |  | -0.53
COc1c(N2CCNC(C)C2)c(F)cc2c(=O)c(C(=O)O)cn(C3CC3)c12 (stereo not given) [Gatifloxacin] | 12.4 ± 0.17 | -0.15 | -0.13 | -0.51 | -0.44 | 0.36 | -0.79 | -0.89 | 0.38 | 0.32 | -0.36 | -0.34 | 0.51 |  | -0.38 | 0.81 | -0.93
CO/N=C(/C(=O)N[C@@H]1C(=O)N2C(C(=O)OCOC(=O)C(C)(C)C)=C(C)CS[C@H]12)c1csc(N)n1 [Cefetamet pivoxil hydrochloride] | 12.46 ± 0.1 | -1.5 | 0.7 | 0.83 |  | 0.94 | 0.52 | 1.3 | 0.78 | 0.64 | 1.65 | 1.15 | 0.8 | 1.09 | 0.63 |  | 
C[n+]1ccccc1/C=N/O [Pralidoxime chloride] | 11.9 ± 0.062 | -0.28 | 1.37 | -0.96 | -1.61 | 0.11 | 0.17 | -0.08 | 0.45 |  | -0.43 | -0.4 | 0.39 | 0.34 | -0.34 |  | -0.65
CCOc1ccc2ccccc2c1C(=O)N[C@@H]1C(=O)N2[C@@H]1SC(C)(C)[C@@H]2C(=O)O [Nafcillin Sodium] | 12.2 ± 0.23 |  | -0.26 | 0.95 | -0.47 | 0.04 | 0.39 | 0.22 | -0.72 |  | -0.19 | -0.71 | 0 | 0.08 | -0.09 | -0.63 | 
Cc1onc(-c2c(F)cccc2Cl)c1C(=O)N[C@@H]1C(=O)N2[C@@H]1SC(C)(C)[C@@H]2C(=O)O [Flucloxacillin sodium] | 12.55 ± 0.1 | -0.59 | 1.08 | -0.25 | -0.11 | 0.16 | -0.65 | 0.12 | -0.23 |  | -0.04 | -0.51 | 0.1 |  | -0.68 | 0.55 | -0.43
CC(C)COCC(CN(Cc1ccccc1)c1ccccc1)N1CCCC1 (stereo not given) [Bepridil hydrochloride] | 12.5 ± 0.16 |  | -0.18 | 0.85 | 1.08 | 1.16 | -0.16 | 0.11 | 0.45 | 0.18 | 0.92 | 2.56 | 1.35 | 1.57 | 2.72 |  | 1.07
Nc1ccc(C(=O)O)c(O)c1 [4-Aminosalicylic acid] | 12 ± 0.19 |  | 1.33 | 0.78 | -0.01 | -3.37 | 0.62 | 0.06 | -3.39 | -2.19 | -0.27 | -0.9 | -1.3 |  | -0.18 | -3.36 | 0.08
CO/N=C(\C(=O)N[C@@H]1C(=O)N2C(C(=O)O)=C(CSC(=O)c3ccco3)CS[C@H]12)c1csc(N)n1 [Ceftiofur] | 12.28 ± 0.045 | -0.44 | -0.46 | -0.31 | 0.28 | 0.54 | -0.51 | -0.13 | 0.47 | 0.79 | -0.05 | 0.23 | 0.28 | -0.02 | 0.07 |  | 0.39
CC1(C)S[C@@H]2[C@H](NC(=O)C(c3ccccc3)S(=O)(=O)O)C(=O)N2[C@H]1C(=O)O (stereo not given in full) [Sulbenicillin Sodium] | 12.35 ± 0.08 | -0.72 | 0.41 | -0.32 | 1.2 | 1.06 | -0.34 | -0.06 | 0.51 | 1.5 | 0.86 | 3.16 | 0.43 |  | 1.16 | 1.09 | 0.63
CO[C@@H]1[C@@H](OC(N)=O)[C@@H](O)[C@H](Oc2ccc3c(O)c(NC(=O)c4ccc(O)c(CC=C(C)C)c4)c(=O)oc3c2C)OC1(C)C [Novobiocin Sodium] | 12.7 ± 0.19 |  | -0.26 | -0.72 | 1.97 | 0.73 | -0.47 | 1.59 | 2.61 | 0.58 | 1.49 | 0.81 | 2.57 | 1.43 | 0.56 |  | 
C[C@H]1O[C@@H](O[C@H]2[C@@H](O)C[C@H](O[C@H]3[C@@H](O)C[C@H](O[C@H]4CC[C@@]5(C)[C@H](CC[C@@H]6[C@@H]5C[C@@H](O)[C@]5(C)[C@@H](C7=CC(=O)OC7)CC[C@]65O)C4)O[C@@H]3C)O[C@@H]2C)C[C@H](O)[C@@H]1O [Digoxin] | 12.4 ± 0.22 | 0.39 | -1.12 | -0.7 | 0.21 | -0.6 | -0.41 | -0.55 | 0.8 | -0.69 | -0.03 | -0.7 | -0.77 | -0.61 | -0.34 |  | -0.11
